In PubChem BioAssay:
Active and inactive are the calls of the source. Unless noted, how the calls were made is not given here.

Assays:
[1] = system: Wnt5a (protein binding on small-molecule microarray); assay: Wnt5a binders on small-molecule microarray, primary screen, biophysical, 635/667 nm fluorescence (AID 1142); conditions: 635 nm fluorescence, higher = more signal;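 further: fluorescence read at 667 nm with signal to noise per printed feature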
[2] = cell viability in Huh7 cells, primary screen, cytotoxicity control for HCV replication inhibitor project, CellTiter-Glo luminescence, basal, 48 h (AID 1143); conditions: Huh7 HCV replicon, higher = more signal, called active from +8 up or from −8 down;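 further: Huh7 hepatoma cells carrying a hepatitis C replication reporter with no stimulus; test concentration not given here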
[3] = P. aeruginosa biofilm formation inhibitors, primary screen, PAO1 strain, BacTiter-Glo luminescence, LB-PBS (AID 1144); conditions: 12 h, higher = more signal
[4] = CREB reporter modulators without forskolin, primary screen, cell-based, PC12, CRE-LacZ reporter, unstimulated (AID 1145); conditions: no forskolin, luminescence, 4.5 h, higher = more signal, called active from +8 up or from −8 down
[5] = CREB reporter modulators under forskolin, primary screen, cell-based, PC12, CRE-LacZ reporter, forskolin-stimulated (AID 1146); conditions: luminescence, 4.5 h, higher = more signal, called active from +8 up or from −8 down;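 further: PC12 cells with 6xCRE LacZ reporter stimulated by forskolin 10 µM; beta-galactosidase reporter signal reflecting CREB driven transcription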
[6] = target: Streptavidin (Streptomyces avidinii) (UniProt P22629); assay: streptavidin binders on small-molecule microarray, primary screen, artefact control for SMM compound annotation, biophysical, 635/667 nm fluorescence (AID 1147); conditions: streptavidin binding, higher = more signal;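 further: signal reflects streptavidin binding to arrayed compounds as a control protein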
Sequence of Streptavidin (Streptomyces avidinii) (P22629 whole entry, looked up): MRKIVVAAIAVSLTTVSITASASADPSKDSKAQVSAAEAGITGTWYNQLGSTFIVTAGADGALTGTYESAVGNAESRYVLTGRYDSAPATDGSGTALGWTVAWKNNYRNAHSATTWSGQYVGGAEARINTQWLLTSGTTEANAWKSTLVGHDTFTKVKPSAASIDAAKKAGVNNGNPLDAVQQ

[7] = small-molecule binders of probe aInhba, primary screen, biochemical, small-molecule microarray, 635/667 nm fluorescence (AID 1148); conditions: higher = more signal;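 further: score merges 667nm spot fluorescence with signal-to-noise for antibody binding to printed compounds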
Torsin-1A (Homo sapiens) [8] = target: Torsin-1A (Homo sapiens) (UniProt O14656); assay: torsin A binders from cell lysate, primary screen, small-molecule microarray, wild-type, 635/667 nm (AID 1149); conditions: COS7 hTOR1A-WT lysate, 635 nm fluorescence, higher = more signal
Sequence of Torsin-1A (Homo sapiens) (O14656 whole entry, looked up): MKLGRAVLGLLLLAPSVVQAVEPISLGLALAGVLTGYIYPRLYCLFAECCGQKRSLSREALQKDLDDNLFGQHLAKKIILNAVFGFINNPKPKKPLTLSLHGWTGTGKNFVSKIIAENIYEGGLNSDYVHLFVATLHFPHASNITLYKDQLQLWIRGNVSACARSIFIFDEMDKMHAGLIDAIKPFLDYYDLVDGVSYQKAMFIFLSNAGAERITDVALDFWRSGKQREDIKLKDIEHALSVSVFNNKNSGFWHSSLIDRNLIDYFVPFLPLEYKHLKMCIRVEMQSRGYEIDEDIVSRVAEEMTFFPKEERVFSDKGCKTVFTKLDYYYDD

Torsin-1A (Homo sapiens) [9] = target: Torsin-1A (Homo sapiens) (UniProt O14656); assay: small-molecule binders of mutant TOR1A in lysate, primary screen, cell lysate, small-molecule microarray, COS7 lysate, 635/667 nm fluorescence (AID 1150); conditions: COS7 hTOR1A mutant lysate, 635 nm fluorescence, higher = more signal;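 further: score pools 667 nm emission and signal to noise measuring lysate protein binding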
[10] = system: Sonic hedgehog protein (Shh); assay: small-molecule binders of Shh protein, primary screen, biochemical, small-molecule microarray, 635/667 nm fluorescence (AID 1151); conditions: small-molecule microarray binding, 635 nm fluorescence; higher = more signal;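 further: Shh protein binding to compounds spotted on small-molecule microarray slides; score combines spot fluorescence intensity with signal-to-noise across triplicate slides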
[11] = E. coli DRC41 culture turbidity changes, primary screen, E. coli filamentation inducer project, strain DRC41, OD650, 48 h (AID 1152);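 further: E. coli MC1000 strain DRC41 lacking acrAB efflux pump and sulA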; conditions: E. coli DRC41 (acrAB sulA), higher = more signal, called active from +8 up or from −8 down
[12] = small-molecule binders of probe aLefty1, primary screen, biochemical, small-molecule microarray, 635/667 nm fluorescence (AID 1153); conditions: higher = more signal;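 further: score merges spot fluorescence with signal-to-noise ratio from the scanned slide images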
[13] = PSAC antagonists in infected red cells, primary screen, cell-based, P. falciparum Indochina, OD700, 1 h (AID 1154); conditions: P. falciparum Indochina infected RBC osmotic lysis, higher = more signal, called active from +8 up or from −8 down
[14] = PSAC antagonists in infected red cells, primary screen, cell-based, P. falciparum Indochina, OD700, 2 h (AID 1155);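 further: lysis reports solute entry through the parasite surface anion channel PSAC; channel blockers reduce lysis of infected cells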; conditions: P. falciparum Indochina infected erythrocytes, osmotic lysis OD700; higher = more signal, called active from +8 up or from −8 down
[15] = osmotic lysis modulators in infected erythrocytes, primary screen, PSAC antagonist project, cell-based, P. falciparum Indochina, OD700, 3 h (AID 1156); conditions: higher = more signal, called active from +8 up or from −8 down
[16] = PSAC antagonists in infected red cells, primary screen, cell-based, P. falciparum Indochina, OD700, 18 h (AID 1157); conditions: P. falciparum Indochina infected erythrocytes, osmotic lysis OD700, 18 h; higher = more signal, called active from +8 up or from −8 down
[17] = modulators of S6 phosphorylation in cells, primary screen, cell-based, A549, cytoblot, luminescence, serum-stimulated (AID 1158); conditions: A549 phospho-S6 cytoblot, 5 h, higher = more signal;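 further: serum-stimulated A549 lung adenocarcinoma cells; signal is phosphorylated S6 detected by cytoblot immunostaining with HRP secondary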
[18] = target: NADPH oxidase 2 (Homo sapiens) (UniProt P04839); assay: NOX2-dependent H2O2 signal modulators, primary screen, NOX inhibitor project, cell-based, HEK293-NOX2, PMA-stimulated, Amplex Red fluorescence (AID 1159); conditions: 45 min, higher = more signal, called active from +8 up or from −8 down; further: test concentration not given here
Sequence of NADPH oxidase 2 (Homo sapiens) (P04839 whole entry, looked up): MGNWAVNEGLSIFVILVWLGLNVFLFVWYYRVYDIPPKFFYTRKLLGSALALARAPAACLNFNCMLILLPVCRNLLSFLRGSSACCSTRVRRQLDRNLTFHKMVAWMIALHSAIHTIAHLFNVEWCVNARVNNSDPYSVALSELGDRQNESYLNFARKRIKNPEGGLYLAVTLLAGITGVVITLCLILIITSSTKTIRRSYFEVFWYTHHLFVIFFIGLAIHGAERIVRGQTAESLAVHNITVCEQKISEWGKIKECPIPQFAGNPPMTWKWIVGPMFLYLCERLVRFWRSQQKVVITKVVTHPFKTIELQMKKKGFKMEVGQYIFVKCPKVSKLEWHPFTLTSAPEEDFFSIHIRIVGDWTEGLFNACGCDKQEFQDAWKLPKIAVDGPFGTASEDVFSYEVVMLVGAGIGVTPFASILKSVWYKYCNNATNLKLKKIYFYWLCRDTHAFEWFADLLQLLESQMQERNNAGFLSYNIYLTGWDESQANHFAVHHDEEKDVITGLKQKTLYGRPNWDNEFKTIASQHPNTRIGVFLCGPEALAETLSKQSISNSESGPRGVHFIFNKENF

[19] = target: NADPH oxidase 4 (Homo sapiens) (UniProt Q9NPH5); assay: NOX4-dependent H2O2 signal modulators, primary screen, NOX inhibitor project, cell-based, HEK293-NOX4, tetracycline-induced, Amplex Red fluorescence (AID 1160); conditions: 45 min, higher = more signal, called active from +8 up or from −8 down
Sequence of NADPH oxidase 4 (Homo sapiens) (Q9NPH5 whole entry, looked up): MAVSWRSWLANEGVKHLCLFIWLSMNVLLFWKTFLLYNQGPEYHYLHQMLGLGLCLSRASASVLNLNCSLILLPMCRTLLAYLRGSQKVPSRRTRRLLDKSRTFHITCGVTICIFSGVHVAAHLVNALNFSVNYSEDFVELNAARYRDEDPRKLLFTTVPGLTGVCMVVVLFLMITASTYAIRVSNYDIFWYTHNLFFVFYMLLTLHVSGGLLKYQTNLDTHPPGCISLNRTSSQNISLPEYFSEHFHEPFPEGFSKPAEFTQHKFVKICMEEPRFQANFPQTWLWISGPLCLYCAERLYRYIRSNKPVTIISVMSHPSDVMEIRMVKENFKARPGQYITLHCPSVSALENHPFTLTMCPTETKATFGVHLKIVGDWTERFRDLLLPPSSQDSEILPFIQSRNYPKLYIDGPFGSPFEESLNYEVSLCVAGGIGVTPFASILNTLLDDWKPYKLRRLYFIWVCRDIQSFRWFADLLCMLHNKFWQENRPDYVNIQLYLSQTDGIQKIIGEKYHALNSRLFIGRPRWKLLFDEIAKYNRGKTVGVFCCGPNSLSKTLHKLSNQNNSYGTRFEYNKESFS

[20] = target: NADPH oxidase 5 (Homo sapiens) (UniProt Q96PH1); assay: NOX5-dependent H2O2 signal modulators, primary screen, NOX inhibitor project, cell-based, HEK293-NOX5, Amplex Red fluorescence (AID 1161); conditions: HEK293-NOX5, ionomycin, 45 min, higher = more signal
Sequence of NADPH oxidase 5 (Homo sapiens) (Q96PH1 whole entry, looked up): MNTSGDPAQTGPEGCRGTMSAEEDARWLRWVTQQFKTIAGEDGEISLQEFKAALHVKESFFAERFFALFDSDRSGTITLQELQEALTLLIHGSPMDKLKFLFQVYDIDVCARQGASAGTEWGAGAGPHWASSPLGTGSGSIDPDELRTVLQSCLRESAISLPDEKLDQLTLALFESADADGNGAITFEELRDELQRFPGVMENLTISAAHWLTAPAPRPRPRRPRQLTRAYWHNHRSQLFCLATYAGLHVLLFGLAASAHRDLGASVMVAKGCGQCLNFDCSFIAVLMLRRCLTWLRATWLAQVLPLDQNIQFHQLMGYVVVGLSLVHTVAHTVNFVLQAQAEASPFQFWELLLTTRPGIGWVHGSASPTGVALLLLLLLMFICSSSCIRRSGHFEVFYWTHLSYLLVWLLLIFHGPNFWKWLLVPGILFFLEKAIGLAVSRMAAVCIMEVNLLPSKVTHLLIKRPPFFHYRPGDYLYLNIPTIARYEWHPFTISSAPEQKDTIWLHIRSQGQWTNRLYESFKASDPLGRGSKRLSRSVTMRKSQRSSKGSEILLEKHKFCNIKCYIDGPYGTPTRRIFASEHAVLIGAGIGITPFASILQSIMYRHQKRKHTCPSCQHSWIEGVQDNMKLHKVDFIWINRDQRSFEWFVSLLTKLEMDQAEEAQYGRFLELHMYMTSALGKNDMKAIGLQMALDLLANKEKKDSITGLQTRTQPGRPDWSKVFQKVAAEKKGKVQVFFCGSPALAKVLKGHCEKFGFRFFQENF

Row | Structure (SMILES) | composite z-score [1] | z-score [2] | z-score [3] | z-score [4] | z-score [5] | composite z-score [6] | composite z-score [7] | composite z-score (Torsin-1A (Homo sapiens) [8]) | composite z-score (Torsin-1A (Homo sapiens) [9]) | composite z-score [10] | z-score [11] | composite z-score [12] | z-score [13] | z-score [14] | z-score [15] | z-score [16] | z-score [17] | z-score [18] | z-score [19] | z-score [20]
1 | CCOC(=O)[C@H](CC(C)C)NC(=O)CCC1CC(OC(=O)NCc2ccc3c(c2)OCO3)CC2(CCCC(COC(=O)NCCc3ccc(Cl)cc3)O2)O1 (stereo not given in full) | 0.277 | -0.197 (inactive) | -0.0985 (inactive) | 0.737 (inactive) | 0.501 (inactive) | 0.288 | -0.089 | -0.157 | 0.361 | 1.86 | 0.386 (inactive) | 0.213 | 1.83 (inactive) | -0.39 (inactive) | -0.254 (inactive) | -0.144 (inactive) | -0.793 | 0.747 (inactive) | 0.575 (inactive) | 0.301
2 | C[C@H]1CC[C@@H](C(=O)O)N[C@@H]1c1ccc(C#Cc2ccccc2)cc1 | 0.177 | -7 (inactive) | 0.696 (inactive) | 0.112 (inactive) | -1.58 (inactive) | 2.04 | -0.0403 | 0.587 | 0.439 | 1.53 | -0.553 (inactive) | -0.101 | 0.0311 (inactive) | -0.0838 (inactive) | 0.26 (inactive) | -0.267 (inactive) | -0.895 | -0.217 (inactive) | 1.11 (inactive) | 1.93
3 | CC(C)=NOC(C)CN1CCCc2nc(C)c(C)cc21 (stereo not given) | 0.299 | 0.431 (inactive) | -0.905 (inactive) | 0.0757 (inactive) | -0.263 (inactive) | -0.0623 | 0.0074 | 0.111 | 0.386 | 1.35 | -0.477 (inactive) | -0.012 | 0.421 (inactive) | 0.774 (inactive) | 0.175 (inactive) | 0.539 (inactive) | -0.558 | -0.369 (inactive) | -0.141 (inactive) | -0.281
4 | O=C(NCCC[N+]1=CC=NC1c1ccccc1)N1CCCc2nc(-c3ccc(Br)cc3)ccc21 (stereo not given) | -0.215 | -2.49 (inactive) | 0.616 (inactive) | -0.888 (inactive) | -0.0384 (inactive) | 0.0054 | -0.118 | 0.291 | 0.405 | 0.322 | 0.315 (inactive) | -0.164 | 5.32 (inactive) | 0.705 (inactive) | 1.5 (inactive) | 0.518 (inactive) | -0.26 | 0.528 (inactive) | -0.261 (inactive) | -1.64
5 | CC(CCC(=O)OC[C@H]1O[C@H](C#Cc2ccccc2)C=C[C@@H]1Oc1ccc(C)cc1)=NOC(C)CN1CCCCc2nc(C)c(C)cc21 (stereo not given in full) | -0.271 | -1.13 (inactive) | 0.455 (inactive) | -0.561 (inactive) | 1.1 (inactive) | -0.0512 | -0.246 | -0.453 | -0.269 | 0.517 | -0.131 (inactive) | -0.191 | 4.27 (inactive) | 0.459 (inactive) | 0.983 (inactive) | 0.662 (inactive) | -0.487 | -0.802 (inactive) | -0.341 (inactive) | -0.461
6 | CCc1cc2c(nc1CC)CCN(CCC(C)=NOC(C)CN1CCCCc3nc(C)c(C)cc31)C2 (stereo not given) | 0.393 | -3.02 (inactive) | 0.227 (inactive) | 2.08 (inactive) | 0.633 (inactive) | 0.88 | 0.0713 | 2.23 | 1.08 | 1.58 | -1.74 (inactive) | 0.131 | 5.84 (inactive) | 0.499 (inactive) | 1.54 (inactive) | 0.539 (inactive) | -0.408 | -3.06 (inactive) | -3.1 (inactive) | -2.84
7 | C[C@@H]1CC[C@@H](C(=O)O)N[C@H]1c1cccc(N2CCOCC2)c1 | -0.0449 | -0.538 (inactive) | -1.08 (inactive) | -0.974 (inactive) | -1.29 (inactive) | 0.032 | -0.273 | 0.482 | 0.944 | 0.908 | 0.563 (inactive) | -0.0984 | -0.0136 (inactive) | 0.18 (inactive) | 0.468 (inactive) | 0.247 (inactive) | 0.778 | -0.438 (inactive) | 0.65 (inactive) | 0.252
8 | COCOc1ccc(Br)cc1C(=O)C=Cc1ccc2c(c1)OCO2 | -0.18 | -3.9 (inactive) | -1.46 (inactive) | 15.5 (active) | 5.69 (inactive) | -0.0743 | -0.182 | 0.61 | 0.281 | 0.487 | 0.677 (inactive) | -0.103 | 8.25 (active) | -0.0749 (inactive) | 0.365 (inactive) | -1.11 (inactive) | 0.835 | 0.187 (inactive) | 0.138 (inactive) | -1.03
9 | CC(C)C(=O)N[C@H]1CCCN1C(=O)C=Cc1ccccc1 | 0.121 | 0.623 (inactive) | 0.186 (inactive) | -0.255 (inactive) | -0.135 (inactive) | 0.111 | 0.0173 | 0.445 | 0.231 | 0.769 | -1.05 (inactive) | 0.271 | 1.35 (inactive) | 0.627 (inactive) | 0.632 (inactive) | 0.346 (inactive) | -0.53 | 0.679 (inactive) | 0.913 (inactive) | -0.732
